TAG inh: reduces triacylglycerol accumulation in H9c2 cells; inhibition, % at 12.5 µM; 0.66% of 230,000 active; AID 651582; Nile Red lipid (TAG) fluorescence; cells loaded with 200 µM oleic acid;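 active = pattern-corrected inhibition of lipid staining of at least 50% with the nuclear-stain viability signal not falling by more than 50%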;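 also: 0% = DMSO wells and 100% = triacsin C control wells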
Jurkat NFkB inh: inhibitors of the PMA/ionomycin-induced NF-kB reporter in Jurkat cells; PMA/ionomycin-induced NF-kB luciferase reporter, luminescence; inhibition, % at 4 µM; 0.53% of 330,000 active; in the data active = inhibition above about 50%
COUP-TFII inh: blocks human COUP-TFII nuclear receptor. P24468. HEK293T NGFI-A luciferase reporter, luminescence. inhibition, % at 8.6 µM. 0.7% of 370,000 active;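 active = inhibition above a per-plate cutoff, mean inhibition of test wells between control levels plus 3 SD, cut at about 38% in these data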;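 also: cells cotransfected with COUP-TFII expression vector driving the NGFI-A reporter; 0% = median of COUP-TF2 test wells and 100% = reporter-only cells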
Target sequence (P24468 whole entry, looked up): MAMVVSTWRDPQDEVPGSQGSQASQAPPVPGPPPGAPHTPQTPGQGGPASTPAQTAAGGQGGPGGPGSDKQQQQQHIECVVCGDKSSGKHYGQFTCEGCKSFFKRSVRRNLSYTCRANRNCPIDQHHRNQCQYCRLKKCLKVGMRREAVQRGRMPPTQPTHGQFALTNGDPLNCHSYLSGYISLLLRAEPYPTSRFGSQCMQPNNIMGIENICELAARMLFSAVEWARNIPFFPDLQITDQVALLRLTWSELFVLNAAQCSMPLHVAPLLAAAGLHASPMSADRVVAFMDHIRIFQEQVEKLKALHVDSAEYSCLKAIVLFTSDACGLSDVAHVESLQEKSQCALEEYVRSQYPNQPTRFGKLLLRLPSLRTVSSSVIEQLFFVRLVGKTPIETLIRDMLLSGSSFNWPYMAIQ
H9c2 protect: protects H9c2 cardiomyocytes from peroxide injury. H2O2 injury protection, ATPLite, 2 h. protection from H2O2 cell death, % at 20 µM. 0.63% of 360,000 active. AID 588492;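 active = compounds giving at least 50% protection of heart cells from peroxide-induced death in the single-dose screen, raw or plate-pattern-corrected value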;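 also: 0% = DMSO wells with peroxide and 100% = DMSO wells without peroxide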
697 NFkB inh: inhibitors of the PMA/ionomycin-induced NF-kB reporter in 697 B cells; 0.33% of 330,000 active; inhibition, % at 4 µM; 697 B-cell NF-kB luciferase reporter, 16 h; in the data active = inhibition above about 35%
Gli-Sufu antag: antagonists of Gli-Sufu signaling. Sufu-KO-LIGHT fibroblasts, Gli luciferase reporter luminescence. inhibition, % at 5 µM. 0.74% of 340,000 active. AID 588413;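 active = inhibition above about 55%, limit read from the data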;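 also: 0% = DMSO-treated cells and 100% = wells with medium but no cells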
An asterisk follows results filed as active. The list is not random: actives were taken first. Their share in the collection is about 2.6%.

How did O=C(Nc1nc(-c2ccccn2)cs1)c1cccc(S(=O)(=O)N2CCOCC2)c1 do in these assays?
TAG inh: 8.7; Jurkat NFkB inh: 9.6; COUP-TFII inh: -1.9; H9c2 protect: 75.6*; 697 NFkB inh: -44.7; Gli-Sufu antag: 27.1

What do the screens show for `CN(C)CCCN(C(=O)c1ccc(S(=O)(=O)N2CCc3ccccc3C2)cc1)c1nc2ccc(F)cc2s1`?
TAG inh: 56.9*; Jurkat NFkB inh: 16.0; COUP-TFII inh: -10.6; H9c2 protect: -24.7; 697 NFkB inh: -57.0; Gli-Sufu antag: -2.8

How did CCOC(=O)C1=C(COC(=O)c2ccc([N+](=O)[O-])o2)NC(=O)NC1C (stereo not drawn) do in these assays?
TAG inh: 14.2; Jurkat NFkB inh: -5.5; COUP-TFII inh: -9.9; H9c2 protect: 60.7*; 697 NFkB inh: 4.6; Gli-Sufu antag: 3.4

How did CN(C)CC/C=C1\c2ccccc2Sc2cc(F)c(Cl)cc21 do in these assays?
TAG inh: 62.2*; Jurkat NFkB inh: 11.6; COUP-TFII inh: 19.0; H9c2 protect: 2.7; 697 NFkB inh: 11.5; Gli-Sufu antag: 14.4

Results for Cc1nc(N2CCCCC2C)c2nnn(Cc3ccccc3)c2n1 (stereo not drawn) ?
COUP-TFII inh: -20.4

Results for COC(=O)Cc1[nH]n(-c2ccccc2)c(=O)c1C(C)=Nc1ccccc1 ?
TAG inh: 1.4; Jurkat NFkB inh: -12.7; COUP-TFII inh: -11.2; H9c2 protect: 5.4; 697 NFkB inh: -8.1; Gli-Sufu antag: -3.6

Results for c1ccc2c(c1)[nH]c1c(N3CCC4(CC3)OCCO4)ncnc12 ?
Jurkat NFkB inh: 6.6; H9c2 protect: -19.1; 697 NFkB inh: -28.3; Gli-Sufu antag: -41.1

What do the screens show for `O=C(Nc1ccccc1)c1cccc2c(-c3cccnc3)coc12`?
TAG inh: 1.8; COUP-TFII inh: -25.5; H9c2 protect: 62.6*

Results for CCC(CC)C(=O)N(CCc1ccc(OC)cc1)Cc1nc2ccccc2c(=O)[nH]1 ?
Jurkat NFkB inh: -7.2; COUP-TFII inh: 15.6; H9c2 protect: 56.0*; 697 NFkB inh: 7.1; Gli-Sufu antag: -2.1

How did C/C(=N\NC(=O)c1nn(C)c(C)c1Br)c1ccc(NC(=O)c2ccoc2C)cc1 do in these assays?
Jurkat NFkB inh: -44.5; COUP-TFII inh: -38.7; H9c2 protect: 16.7; 697 NFkB inh: -80.4; Gli-Sufu antag: -11.5

What do the screens show for `Nc1nc(-c2c[nH]c3ccccc23)cs1`?
TAG inh: 17.8; Jurkat NFkB inh: -10.3; COUP-TFII inh: 8.0; H9c2 protect: 49.3*; 697 NFkB inh: 0.0; Gli-Sufu antag: 31.2

What do the screens show for `O=C(CCl)N(c1ccccc1)c1c[nH]c2ccccc12`?
TAG inh: 78.7*; Jurkat NFkB inh: -13.0; COUP-TFII inh: 7.8; H9c2 protect: -18.1; 697 NFkB inh: 1.8; Gli-Sufu antag: 0.1

What do the screens show for `CCOc1ccc(C(C(=O)NCC2CCCO2)N(C(=O)c2snc(C(N)=O)c2N)c2ccccc2F)cc1` (stereo not drawn)?
Jurkat NFkB inh: 11.7; COUP-TFII inh: 3.1; H9c2 protect: 61.0*; 697 NFkB inh: 9.5; Gli-Sufu antag: -3.0

Results for Cc1cc(NC(=O)COc2cc(F)cc(F)c2)n(-c2ccccc2)n1 ?
COUP-TFII inh: -10.6

Results for COc1ccccc1NC(=S)N=Nc1c(O)[nH]c2ccc(Br)cc12 ?
TAG inh: 50.4*; Jurkat NFkB inh: 41.2; COUP-TFII inh: -2.6; H9c2 protect: 4.5; 697 NFkB inh: 2.4; Gli-Sufu antag: 7.3

How did NC(=O)c1ccccc1OCC(=O)NC12CC3CC(CC(C3)C1)C2 do in these assays?
TAG inh: 5.5; Jurkat NFkB inh: 10.0; COUP-TFII inh: 8.3; H9c2 protect: 56.1*; 697 NFkB inh: 9.6; Gli-Sufu antag: 9.1

How did CCN(CC)C(=O)CC[C@H]1CC[C@]2(CCCN(C(=O)c3ccco3)C2)O1 do in these assays?
COUP-TFII inh: -5.4

Results for CN(C)c1ccc(C=c2c3cc(O)ccc3n3c2cc(-c2ccccc2)[n+]3C)cc1 ?
TAG inh: -38.4; COUP-TFII inh: 17.6; H9c2 protect: -18.4; Gli-Sufu antag: 71.8*

How did COc1cc(C(=O)O/N=C(\N)c2ccccn2)cc(OC)c1OC do in these assays?
TAG inh: 3.1; Jurkat NFkB inh: 2.4; COUP-TFII inh: -7.4; H9c2 protect: -3.0; 697 NFkB inh: -13.9; Gli-Sufu antag: 4.3

How did O=C(N/N=C/c1cccnc1)c1cc(-c2ccccc2)nc2ccccc12 do in these assays?
Jurkat NFkB inh: -8.5; COUP-TFII inh: -2.4; H9c2 protect: -2.2; 697 NFkB inh: -1.2; Gli-Sufu antag: 3.8

Results for C=CC[C@H]1c2ccccc2[C@H]2N3N=Cc4ccccc4[C@H]3[C@H](CCCC)C(=O)N2N1C(=O)NCc1ccccc1 ?
COUP-TFII inh: -9.0

What do the screens show for `O=S1(=O)c2c(cccc2N2CCSCC2)Oc2ccccc2CN1Cc1cn(Cc2cccc(C(F)(F)F)c2)nn1`?
COUP-TFII inh: 0.4

What do the screens show for `CCC[C@H]1[C@@H](OC(=O)NCc2ccc(C(F)(F)F)cc2)CC[C@@]23CCCN2C(=O)CCC[C@@H]13`?
COUP-TFII inh: 25.9

How did CCCC(=O)NC(c1ccc(Cl)cc1Cl)c1ccc2cccnc2c1O (stereo not drawn) do in these assays?
Jurkat NFkB inh: 46.5; COUP-TFII inh: -17.9; H9c2 protect: 32.7; 697 NFkB inh: -40.9; Gli-Sufu antag: 89.3*

How did COc1ccc(OC)c(C(=O)COC(=O)c2ccc([N+](=O)[O-])o2)c1 do in these assays?
TAG inh: 17.4; Jurkat NFkB inh: 11.0; COUP-TFII inh: -3.8; H9c2 protect: 54.5*; 697 NFkB inh: 4.0; Gli-Sufu antag: -6.9

How did O=C(N/N=C/c1ccccc1)c1cc(-c2ccc3c(c2)OCO3)n[nH]1 do in these assays?
Jurkat NFkB inh: 20.8; COUP-TFII inh: -1.0; H9c2 protect: 1.6; 697 NFkB inh: 7.0; Gli-Sufu antag: -2.5

What do the screens show for `COc1ccc(N(Cc2cc3cc(OC)ccc3[nH]c2=O)C(=O)c2cccnc2)cc1`?
TAG inh: 19.7; Jurkat NFkB inh: -14.9; COUP-TFII inh: 13.4; H9c2 protect: 108.6*; 697 NFkB inh: -6.3; Gli-Sufu antag: 3.7

How did CN(C)c1cccc(-c2ccnc(N3CCC(C(N)=O)CC3)n2)c1 do in these assays?
COUP-TFII inh: -29.2

How did CCn1c(SCC(=O)N2CCN(c3ccccc3)CC2)nc2c(c1=O)SC(C)C2 (stereo not drawn) do in these assays?
TAG inh: -1.8; Jurkat NFkB inh: 5.1; COUP-TFII inh: 2.9; H9c2 protect: 58.5*; 697 NFkB inh: -31.7; Gli-Sufu antag: 12.2

What do the screens show for `CCNC(=O)Nc1ccc2c(c1)C(=O)N(C)[C@H]1CC[C@@H](CC(=O)NCCN3CCCC3)O[C@@H]1CO2`?
COUP-TFII inh: -11.1

How did CCOC(=O)c1ccc(-c2ccc(/C=C(\C#N)C(=O)NCC3CCCO3)o2)cc1 (stereo not drawn) do in these assays?
Jurkat NFkB inh: -16.3; COUP-TFII inh: -9.0; H9c2 protect: 52.2*; 697 NFkB inh: -16.6; Gli-Sufu antag: -33.2

How did COC(=O)c1sccc1OCc1cccc(OC)c1 do in these assays?
TAG inh: 16.2; Jurkat NFkB inh: -18.8; COUP-TFII inh: 7.3; H9c2 protect: -2.3; 697 NFkB inh: 10.1; Gli-Sufu antag: -0.3
